These results are taken from PubChem BioAssay (NCI).

The panel holds about 79,000 compounds, 15% with a hit somewhere; the sample as a whole holds those more often. Active and inactive are the calls of the source. Rule as the data show it: active = growth inhibition above about 70%; inactive = the rest. Where a SMILES comes first, the peptide text is derived from it. The star is where a group is joined. Cbz = O=C(OCc1ccccc1)*; Boc = CC(C)(C)OC(=O)*; OBn = c1ccc(CO*)cc1; Bn = c1ccc(C*)cc1

A short description of this test: NCI Yeast Anticancer Drug Screen. Data for the rad50 strain (AID 155).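 Also: 0% = growth of vehicle-only cultures of the same strain.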 To be noted: S. cerevisiae rad50 strain growth inhibition; at 50.0 µM; active compounds read high. Here is the method: Growth inhibition of yeast strains with defined genetic alterations is measured as a screen for potential anti-cancer activity. Selected strains with alterations in DNA damage repair or cell cycle control were exposed to compounds and growth inhibition was measured relative to vehicle treated controls. The strain used in this assay is rad50
Consider `O=[N+]([O-])c1ccc(N/N=C/C2CC=CCC2)c([N+](=O)[O-])c1` (stereo not given), for which the growth inhibition was 7% (inactive). On to `COc1ccccc1C(O)c1ccccc1` (stereo not given), for which the growth inhibition is 9.6% (inactive). The same measure for `NC(=O)CNC(=O)[C@@H]1C[C@@H](OCCC(=O)O)CN1C(=O)OCc1ccccc1`: -32.2% (inactive); for `Cc1ccc(S(=O)(=O)CC(=O)NC(N)=O)cc1`: -5% (inactive). The same measure for `CCCCCCCc1cc(OC(=O)c2c(C)cc(OC)cc2O)cc(O)c1C(=O)O`: 13.4% (inactive); for `CC(=O)NC1C(OCC(=O)NC(C)C(=O)NC(CCC(=O)NCCCCCNc2ccc([N+](=O)[O-])c3[nH]c4ccccc4c(=O)c23)C(N)=O)C(O)C(CO)OC1(C)OCc1ccccc1` (stereo not given): -7.65% (inactive). The same measure for `CCCc1ccc(N=Cc2cc(OC)c(OC)c(OC)c2)cc1`: -1.85% (inactive); for `Cc1ccc2nc(-c3ccc(Cl)cc3Cl)oc(=O)c2c1`: -9.35% (inactive); for `Cc1cc(-c2cscn2)c(O)c([N+](=O)[O-])c1`: 3.05% (inactive). Consider `COc1ccc(Br)cc1/C=N\NC(=O)c1ccccc1N(C)C`, for which the growth inhibition was -24.2% (inactive). The same measure for `CCOC(=O)/C(C#N)=C\N(C)C`: 8.75% (inactive); for `CN(CCC[N+](C)(C)C)C(=O)C(c1ccccc1)c1ccccc1`: 45% (inactive). The same measure for `CC(C)C(NC(=O)C(Cc1ccc(O)cc1)NC(=O)OCc1ccccc1)C(=O)O` (stereo not drawn) (Cbz-Tyr-Val-OH; configuration not given here): 10.2% (inactive); for `COc1c(OC(C)=O)cc(Cl)c(C=O)c1[N+](=O)[O-]`: 5.25% (inactive). The same measure for `CC1CC=CCC1C(=O)OC/C=C/COC(=O)C1CC=CCC1C` (stereo not given): 29.4% (inactive). Consider `COc1ccc(Cc2cc3c(cc2OC(C)=O)OCO3)cc1`, for which the growth inhibition is -4.2% (inactive). The same measure for `O=C(C(O)c1ccccc1)N1CCCCC1` (stereo not given): 32.6% (inactive); for `CN1CNc2nc(N)n(C)c(=O)c2C1`: 11.2% (inactive); for `Cc1cc2c(=O)n(-c3ccc(F)cc3)c(C)nc2c(C(=O)O)c1C`: -11.3% (inactive).

`CC(O)C(=O)N1CCOCC1` (stereo not given): the growth inhibition was 3.5% (inactive). The same measure for `S=C1CNC(=S)CN1`: -4.15% (inactive).

For `Cc1c(O)c(=O)ccn1C1OC(CO)C(O)C1O` (stereo not given), the growth inhibition was 16.5% (inactive). The same measure for `O=C(Cl)C=Cc1ccc([N+](=O)[O-])cc1` (mixture of isomers): 4.7% (inactive); for `CCCCCCCCCCCCCCCCCC(=O)OCCCC`: 6.35% (inactive); for `CCCNCC(O)CNc1ccc(Cl)cc1` (stereo not given): 3.1% (inactive). The same measure for `CCOC(=O)C1(C)Sc2ccccc2N=C1c1ccccc1` (stereo not given): 25.9% (inactive); for `S=c1sc2ccccc2n1CN1CCCC1`: 6.1% (inactive). The same measure for `CCOC(=O)C(CCC#N)(NC(C)=O)C(=O)OCC`: 1.4% (inactive); for `N=[N+]=CC(=O)OCC(N)C(=O)O` (stereo not given): 78.7% (active); for `C1=Nc2ccccc2/C1=C/c1ccc2c(c1)OCO2`: 24.3% (inactive).

For `CC12CCC3C(CCC4CC(OC5CCCCO5)CCC43C)C1CC/C2=C/C#N` (stereo not given), the growth inhibition is 29.4% (inactive). For the molecule `CCc1c2cc(OC)c(OC)cc2cc2c3cc(OC)c(OC)cc3cc[n+]12` (tested in a mixture with another compound), the growth inhibition was -23.1% (inactive). `CC(C)CC(NC(=O)C(CCC(=O)OCc1ccccc1)NC(=O)OC(C)(C)C)C(=O)NC(COCc1ccccc1)C(=O)NC(Cc1ccccc1)C(=O)O` (stereo not given) (Boc-E(OBn)LS(Bn)F-OH; configuration not given here): the growth inhibition is -6.65% (inactive).

In the case of `c1ccc(CN[C@]23C4C5CC6C7C5C2C7[C@@](NCc2ccccc2)(C64)N3Cc2ccccc2)cc1` (stereo not given in full), the growth inhibition is 2.7% (inactive).

As to `c1ccc2c(C3=NCCO3)cccc2c1`, the growth inhibition was 11.7% (inactive). The same measure for `COc1cc(OC)c2nc3ccccc3c(NCCC[N+](C)(C)[O-])c2c1[N+](=O)[O-]`: 7.65% (inactive); for `COc1cc2ccnc(CCCc3nccc4cc(OC)c(OC)cc34)c2cc1OC`: -30.1% (inactive). The same measure for `O=S(=O)(Nc1ccccc1C(O)c1ccccc1)c1ccccc1` (stereo not given): 35.5% (inactive). With `CC(=O)CC(=O)N1CCN(C(=O)CC(C)=O)C(C)C1` (stereo not given), the growth inhibition is -7.95% (inactive). As to `C(=C\P(c1ccccc1)c1ccccc1)/P(/C=C/P(c1ccccc1)c1ccccc1)c1ccccc1`, the growth inhibition was -18.4% (inactive).
